Screens: PubChem BioAssay, National Center for Advancing Translational Sciences (NCATS)
The sample as a whole holds a higher share of hits than the screen did.
Shiga toxin inh: blocks Shiga toxin action in Vero cells; Vero cells, Shiga toxin protein synthesis inhibition reporter; inhibition, % at 38.7 µM; 290,000 compounds, 9.2% hits; in the data active means inhibition mostly above about 28%, no sharp cut-off; inactive means mostly below about 43%; further: 0% is about no effect
CHX counter: affects cycloheximide protein synthesis inhibition readout, counter-screen; cell reporter, cycloheximide protein synthesis inhibition counterscreen; max response, %; 300,000 compounds, 12% hits; in the data active means max response mostly above about 13%, no sharp cut-off; inactive means mostly below about 14%; further: read at 38.3 µM for the half of the compounds with a filed dose; 0% is about no effect
NS1 function inh: inhibitors of influenza NS1 protein function. Potency, µM (series often up to 46.1 µM), for the others: at the highest dose activity, positive = more growth. 270,000 compounds, 0.4% hits. AID 2326; calls by dose curve; further: potency means the concentration at half of the fitted maximal effect; actives are rising curves; nearly all actives have a fitted effect of over 50% in size
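OD600 was taken as the measure of yeast growth restored by compound in an NS1-expressing S. cerevisiae strain. Cells had been washed out of glucose medium and diluted 1:100 into galactose -URA medium, pH 6.0.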
AmpC detergent: AmpC beta-lactamase inhibition with detergent present | AmpC hydrolysis of nitrocefin, absorbance 480 nm, 0.01% Triton | 370,000 compounds, 0.041% hits | P00811 | Potency, µM (series often up to 114 µM), for the others: at the highest dose activity change, negative = inhibition, actives largely listed as inhibitors | AID 485294;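 further: potency means the concentration at half of the fitted maximal effect; 0% = no-compound wells and -100% = no-enzyme wells; nearly all actives have a fitted effect of over 25% in size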
Target sequence (P00811 whole entry, looked up): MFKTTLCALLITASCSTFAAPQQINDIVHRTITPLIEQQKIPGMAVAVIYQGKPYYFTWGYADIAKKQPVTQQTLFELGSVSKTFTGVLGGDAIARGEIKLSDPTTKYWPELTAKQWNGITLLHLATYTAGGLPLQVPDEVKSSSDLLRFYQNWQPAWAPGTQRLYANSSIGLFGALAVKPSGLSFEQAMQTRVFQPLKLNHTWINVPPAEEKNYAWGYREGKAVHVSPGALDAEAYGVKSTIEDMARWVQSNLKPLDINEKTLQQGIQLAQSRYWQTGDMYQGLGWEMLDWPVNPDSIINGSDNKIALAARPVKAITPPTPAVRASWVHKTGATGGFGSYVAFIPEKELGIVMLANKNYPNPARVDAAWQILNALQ
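AmpC (5.3 nM in the dispensed reagent) in 20 mM phosphate pH 7.0 with 0.01% (detergent screen) or 0.0001% Triton X-100 was preincubated with compounds for 15 min at room temperature. Nitrocefin was then added from an 800 uM solution, and hydrolysis was followed at 480 nm.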
AmpC inh no detg: blocks E. coli AmpC beta-lactamase in detergent-free assay | AID 485341 | 330,000 compounds, 0.52% hits | AmpC nitrocefin hydrolysis, absorbance 480 nm, 0.0001% Triton | Potency, µM (series often up to 57.1 µM), without a hit: top-dose activity change, negative = inhibition, usual class: inhibitors | P00811;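 further: potency means the concentration at half of the fitted maximal effect; plate controls were no compound for no effect and no enzyme for full effect; nearly all actives have a fitted effect of over 20% in size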
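AmpC (5.3 nM in the dispensed reagent) in 20 mM phosphate pH 7.0 with 0.01% (detergent screen) or 0.0001% Triton X-100 was preincubated with compounds for 15 min at room temperature. Nitrocefin was then added from an 800 uM solution, and hydrolysis was followed at 480 nm.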
Starred values were filed as active, the others as inactive; ? = inconclusive; . = no result given. Unless noted, the call rests on the fitted dose curve; in most records, active means well fitted curve in the direction sought with a large enough effect; inconclusive means small, poorly fitted or top-dose-only effect, or another doubt; inactive means no such curve, though single readings can be large; an effect the other way counts as inactive or inconclusive.

SMILES | Shiga toxin inh | CHX counter | NS1 function inh | AmpC detergent | AmpC inh no detg
CN(c1cc(=O)n2ccccc2n1)C1CCCCC1 | 24 | 24* | -60% | -1% | -12%
O=C(/C=C/c1ccc(Cl)c(Cl)c1)NCCCn1ccnc1 | 51* | 25* | 6% | -13% | 43%
CC(C)(C)NNC(=S)Nc1cccc(F)c1 | 3 | 2 | -4% | -1% | -3%
COc1ccc(/C=C/c2c(-c3ccc(OC)cc3)sc3ccc(N4CCOCC4)cc23)cc1 | 3 | -3 | 21% | -10% | -31%
CCCCc1ccc(NC(=O)N[C@@H](C)C(=O)O)cc1 | 15 | -1 | -3% | 1% | -20%
Cc1nn(-c2ccccc2)c(C)c1/C=C/C(=O)OCC(=O)Nc1ncc(C(F)(F)F)cc1Cl | -7 | -4 | 22% | -14% | 27%
CCCOc1ccc(/C=C/C(=O)OCC(=O)N(C)c2c(N)n(Cc3ccccc3)c(=O)[nH]c2=O)cc1OCC | . | . | . | -5% | 21%
CCOC(=O)Cc1csc(NC(=O)Nc2cccs2)n1 | 48* | 37* | 9% | 2% | -29%
COc1ccc(-c2cc(C(=O)OCC(=O)N(C)C)c3ccccc3n2)cc1 | 30 | 26* | -29% | -14% | 173%
COc1ccc(/C=C2/SC(=O)N(CCNC(=O)CC(NC(C)=O)c3ccccc3)C2=O)cc1 (stereo not given) | 29 | 21* | 3% | 3% | -16%
CNc1snc(C)c1C(=O)OCC(=O)c1ccc(OC)c(F)c1 | . | . | . | 4% | -4%
O=c1oc2ccccc2nc1/C=C(O)/C=C/c1ccc(F)cc1 | 85* | 44* | -17% | 3% | -29%
Nc1nonc1-n1nnc(C(=O)N/N=C/c2ccccc2F)c1-c1cccs1 | 2 | -7 | 6% | ? | -53%
O=C(NCc1ccc(F)cc1)c1ccc(S(=O)(=O)N2CCCCC2)cc1 | . | . | . | 1% | -39%
Cc1cccc(NC(=O)CN2C(=O)N/C(=C\c3ccc(N4CCOCC4)cc3)C2=O)c1 | 68* | 39* | 1% | -1% | 1%
O=C(C1=C[C@@H](c2ccccc2)C[C@@H](OCCCCO)O1)N1CCOCC1 | -3 | 6 | 1% | 3% | 11%
CCc1cc2c(=O)c(-c3cscn3)coc2c(CN(C)C)c1O | -5 | -3 | 6% | ? | -53%
CSc1ccc(CNc2ccc(C)cc2)cc1 | 80* | 36* | -12% | -10% | -34%
NS(=O)(=O)c1cccc(NC(=O)CCSc2ccccc2Cl)c1 | 68* | 61* | 0% | ? | -22%
COc1ccc(C2=COc3ccccc3C(=O)N2)cc1 | 56* | 21* | . | ? | -23%
COc1ccc(C2CN=NC2C(=O)c2ccccc2)cc1 (stereo not given) | 26* | 21* | -1% | -8% | -31%
Cn1c(NCCO)nc2c1c(=O)n(Cc1cccc(F)c1)c(=O)n2C | . | . | . | 9% | .
COc1ccc2ccccc2c1/C=N/Nc1ccc(Cl)c(C(=O)O)c1 | 56* | 15 | 13% | -13% | -17%
Clc1ccc2nc(CSc3nnc(-c4c[nH]c5ccccc45)o3)cn2c1 | . | . | 16% | . | .
Cc1ccc(-c2cc(C(=O)N3CCOCC3)c3cc(C)ccc3n2)cc1 | 27 | 21* | -22% | -13% | 111%
SMILES | Shiga toxin inh | CHX counter | NS1 function inh | AmpC detergent | AmpC inh no detg
Cc1ccccc1Nc1nc(N)nc(COC(=O)c2ccco2)n1 | . | . | . | . | -18%
COc1ccc(-c2noc(C3CCCN(C(=O)c4ccc(F)cc4)C3)n2)cc1 (stereo not given) | 71 | 26* | -23% | -12% | 62%
Oc1ccc(-c2cn3c(n2)SCC3)cc1O | 21 | 11 | -3% | -1% | -24%
C/C(=C\C(=O)c1ccc(Cl)cc1)Nc1ccc(N2CCOCC2)cc1 | 21 | -2 | -1% | -5% | -30%
Cc1ccc(NC(=O)Cc2noc3ccccc23)nc1 | 59* | 23* | -7% | ? | -17%
Cc1ccc2oc3c(c(=O)c2c1)C(c1ccccc1F)N(c1ccccn1)C3=O (stereo not given) | . | . | . | 19% | .
O=C(Nc1ccc2ncccc2c1)Nc1ccc2ncccc2c1 | 47* | 19* | 1% | -6% | -45%
COc1ccc(/C=N/NC(=O)c2ccccc2NC(=O)c2ccco2)c(OC)c1 | 12 | 2 | -7% | -2% | 27%
Cc1ccc(-c2nc3ccccc3s2)cc1NC(=S)NC(=O)c1cccc2ccccc12 | 80* | 35* | ? | -10% | -12%
COC(=O)c1cc(NC(=O)COC(=O)C2CCC2)cc(C(=O)OC)c1 | . | . | . | 0% | -5%
Cc1nc(-c2ccc(C(=O)Nc3ccccc3F)cc2)cs1 | -6 | 2 | . | ? | -30%
Cc1ccc(-c2nc(NCc3ccco3)c3ccccc3n2)cc1 | 36* | 69* | -33% | 5% | -42%
O=C(Nc1ccc(OCc2ccccc2)cc1)c1cccs1 | . | 44* | 1% | -4% | -28%
CC(C)(O)c1[nH]c2cc(F)ccc2c1C(C)(C)O | -6 | 1 | -121% | -4% | ?
Nc1ccc(Cc2nc3c(ccc4ccccc43)[nH]2)cc1 | 97* | 46* | 2% | -14% | -26%
CCNc1ccccc(C(=O)/C=C/c2ccc3c(c2)OCO3)c1=O | 54 | 24* | -2% | -4% | -37%
Cc1nnc(SCc2cccc3ccccc23)s1 | 71* | 52* | -36% | -5% | -6%
CC1(C)OC(=O)C(=CNn2cnc3ccccc3c2=O)C(=O)O1 | 29 | 32* | 1% | -4% | -12%
Cc1cc(C)c(-c2n[nH]c3c2C(c2ccccc2F)N(Cc2ccco2)C3=O)c(O)c1 (stereo not given) | . | . | . | 2% | .
O=C(CSc1nnc(-c2ccc(F)cc2)c2ccccc12)Nc1ccccc1 | 12 | 22* | 2% | ? | -39%
Cc1ccc(C(=O)N/N=C\c2ccc3c(c2)OCO3)cn1 | 28 | 17 | -3% | 0% | -14%
N#Cc1ccccc1OCC(=O)NC(=O)NCc1ccco1 | 57* | 26* | 3% | -13% | -13%
